Apoferritin bind – qHTS Assay for Identification of Novel General Anesthetics; Ferritin light chain (Equus caballus), P02791; Potency, µM (highest dose often 77.5 µM), for inactives: top-dose activity change, negative = displacement, hits mostly inhibitors; apoferritin/1-aminoanthracene competitive binding, fluorescence; actives 0.074% (n = 350,000); AID 485281, 2010; further: on the % scale 0 is the no-effect control and ±100 the full control effect; nearly all actives have a fitted effect of over 20% in size
Target sequence (P02791 2-175 limits assumed): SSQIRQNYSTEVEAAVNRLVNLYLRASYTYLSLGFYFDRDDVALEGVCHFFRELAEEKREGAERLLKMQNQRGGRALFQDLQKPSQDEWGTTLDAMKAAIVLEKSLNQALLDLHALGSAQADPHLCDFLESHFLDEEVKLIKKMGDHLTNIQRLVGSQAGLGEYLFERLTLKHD
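Probe: 1-aminoanthracene (50% saturated, PBS). Protein: horse-spleen apoferritin, 10 uM. Incubation: 10 min, room temperature. Detection: 380 nm excitation, 535 nm emission. Analysis: normalized response, four-parameter Hill.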
S2 tox – Viability Counterscreen for Primary qHTS for Inhibitors of ATXN expression. actives 0.49% (n = 400,000). Potency, µM (doses to about 56.7 µM), most hits filed as cytotoxic. S2 cells (HEK-293 line with an ATXN2-luciferase reporter) viability, CellTiter-Fluor protease fluorescence, 24 h; further: nearly all actives have a fitted effect of over 40% in size
ATXN2 expr inh – Primary qHTS for Inhibitors of ATXN expression | AID 1745845, 2022 | actives 0.72% (n = 360,000) | Potency, µM (doses to about 57 µM), inactives show at the highest dose activity change, negative = inhibition, usual class: inhibitors | HEK-293 ATXN2-luciferase reporter, luminescence, 24 h; further: on the % scale 0 is the no-effect control and ±100 the full control effect; nearly all actives have a fitted effect of over 55% in size
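ATXN2-luciferase reporter cells (luciferase flanked by upstream and downstream ATXN2 gene portions) were treated 24 h at 37 °C with compounds at up to 57 uM. SteadyGlo luminescence gave expression; GF-AFC fluorescence gave viability.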
TGFb inhibitor – qHTS for Inhibitors of TGF-b; HepG2 CAGA-GFP TGF-b/SMAD3 reporter, GFP fluorescence, 18 h; TGF-beta stimulated, 500 pg/mL final; Potency, µM (top dose mostly 46.1 µM), for inactives: at the highest dose activity, negative = inhibition, hits mostly inhibitors; actives 1.2% (n = 410,000); further: on the % scale 0 is the no-effect control and ±100 the full control effect; nearly all actives have a fitted effect of over 65% in size
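TGF-beta reporter screen: HEPG2 CAGA-GFP, 1% FBS, 500 pg/mL TGF-beta final, 18 h; per-cell GFP summed per well; curves fitted and categorized by class.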
HepG2 tox – qHTS for Inhibitors of TGF-b: Cytotox Counterscreen. AID 588856, 2011. actives 0.76% (n = 410,000). Potency, µM (series often up to 46.1 µM), without a hit: top-dose activity change, negative = cytotoxicity, actives largely listed as cytotoxic. HepG2 CAGA-GFP viability, ATP luminescence, 18 h
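CellTiter-Glo luminescence gave cytotoxicity after 18 hours at 37 degrees C. The cells were HepG2 CAGA-GFP in 1% FBS DMEM, stimulated with 500 pg/mL TGF-beta after compound addition. %Activity was normalised to no-cell wells (complete cell-killing) and DMSO (no toxicity), and curves were fitted and classified.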
* hit, by the source's call; i = inactive; ? = inconclusive; nt = not tested or not shown; [ ] = dose if it differs, or a comment. Rows were chosen to be rich in hits. Some 2.4% of all compounds tested hit in one or more screens of this group. The call rests on the fitted dose curve; in most records, active means well fitted curve in the direction sought with a large enough effect; inconclusive means small, poorly fitted or top-dose-only effect, or another doubt; inactive means no such curve, though single readings can be large; an effect the other way counts as inactive or inconclusive. Potency means the concentration at half of the fitted maximal effect.

SMILES	Apoferritin bind	S2 tox	ATXN2 expr inh	TGFb inhibitor	HepG2 tox
CCCCCn1c(NCc2ccccc2OC)nc2ccccc21	?	?	?	16µM*	-43%
COc1cccc(CN2C(=O)c3ccccc3Sc3ccc(C(=O)N(C)Cc4ccccc4)cc32)c1	26%	i	-35%	?	4%
CC(C)C[C@H](NC(=O)c1nc[nH]c1C(=O)NCC(=O)OC(C)(C)C)C(=O)OCc1ccccc1	-18%	i	-14%	11µM*	-49%
COc1cc(C=C2CN(C)C(=O)C2=O)ccc1O	nt	28µM*	nt	-3%	-30%
Cn1nnnc1Sc1ncnc2scc(-c3ccc(C(F)(F)F)cc3)c12	nt	11µM*	4µM*	?	-112%
CC(=O)Nc1ccc2nc(-c3ccccn3)[nH]c2c1	-6%	i	4%	-4%	-31%
COC1=C(Nc2ccccc2)C(=O)C(OC)=C(Nc2ccccc2)C1=O	nt	i	1%	2%	4%
CCOc1ccc(/C=C/C2=Cc3c(sc(NC(=O)CSc4n[nH]c(N)n4)c3C#N)C(C)(C)C2)cc1	?	nt	?	-16%	20µM*
CCOc1ncccc1C(=O)OC(C)C(=O)Nc1ccc(N2CCOCC2)cc1 (stereo not drawn)	nt	i	nt	15%	6%
Cc1cc(O)c(C(C)C)cc1N=Nc1ccccc1C(=O)O	-14%	?	6%	?	-51%
CCOCc1cc(CN2CCN(c3cccc(Cl)c3)CC2)c(O)c2ncccc12	-17%	nt	nt	2µM*	-22%
Nc1cccc(C(=O)NCCNC(=O)c2cccc(N)c2)c1	32%	i	nt	14%	-7%
Cn1cc(S(=O)(=O)N2CCCCCC2)cc1C(=O)NCc1ccccc1Cl	53%	i	-29%	5µM*	1%
CCOC(=O)c1ccc(NC(=O)CSc2nc(-c3cccs3)cc(C(F)(F)F)c2C#N)cc1	28%	nt	nt	18%	2%
N=C1C(c2ccccc2)=C(O)CN1CCO	1%	i	-8%	0%	-16%
C#CCOCCOCCOCCNc1nc(N2CCN(C(=O)CCCCCCCCCCNC(=O)Cn3cc(CCCCCN)nn3)CC2)nc(N2CCN(C(=O)CCCCCCCCCCNC(=O)[C@H]([C@@H](C)CC)n3cc(CCCCN=C(N)N)nn3)CC2)n1	nt	16µM*	20µM*	?	-102%
O=C(NCCCN1CCOCC1)c1ccc2c(c1)N(Cc1ccccc1)C(=O)c1ccccc1S2	-4%	i	7%	0%	-1%
CC1(C)O[C@H]2O[C@@H]([C@H](O)CON3C(=O)c4ccccc4C3=O)[C@H](O)[C@H]2O1	3%[15.3 µM]	nt	nt	nt	nt
O=C(Nc1nc2ccccc2[nH]1)c1ccccc1F	-5%	i	2%	1%	2.2µM*
NC(=S)N/N=C/c1ccccc1OC(=O)/C=C/c1ccccc1	-15%	?	1.8µM*	7.1µM*	4µM*
COc1ccc(C2c3[nH]c4ccc(OC)cc4c3CCN2C(=O)Nc2ccccc2)cc1 (stereo not drawn)	31%	?	-23%	8.9µM*	-23%
O=C(O)CSCC(=O)N(c1ccccc1)c1ccccc1	-1%	i	-17%	3%	23%
O=C(CCN1CCc2ccccc2C1)c1ccc2c(c1)OCCO2	?	i	-5%	?	7.1µM*
CCN(CC)S(=O)(=O)c1ccc(NC(=O)c2ccc3c(=O)n4c(nc3c2)CCCCC4)cc1	?	nt	22µM*	?	-32%
COc1cccc(/C=N/Nc2snc(SC)c2C#N)c1O	-5%	i	-13%	10µM*	-47%
SMILES	Apoferritin bind	S2 tox	ATXN2 expr inh	TGFb inhibitor	HepG2 tox
Cc1c(C(=O)NCCCN2CCCC2=O)cnn1-c1ncc2c(n1)-c1ccccc1CC2	nt	i	nt	nt	nt
CC1CCC(Nc2nc3c(-c4ccc(Cl)cc4)nnn3c3ccccc23)CC1 (stereo not drawn)	-2%	i	1%	0%	1%
Cc1c(C(=O)O/N=C(\N)c2ccccn2)cccc1[N+](=O)[O-]	0%	i	-19%	35%	10%
O=C(COC(=O)c1ccccc1)NCCCCc1ccccc1	nt	i	nt	-1%	-30%
CC(=O)O[C@H]1C[C@@H]2CC[C@H]3[C@H]4C[C@H]([N+]5(C)CCCCC5)[C@@H](OC(C)=O)[C@@]4(C)CC[C@@H]3[C@@]2(C)C[C@H]1[N+]1(C)CCCCC1	nt	nt	2%	nt	nt
O=C(c1cccc(N2CCCC2=O)c1)N1CCN(c2ccccc2)CC1	2%	i	8%	-4%	9%
CCCCS(=O)(=O)/C=C\C=C/S(=O)(=O)CCCC	-3%	8.9µM*	7.1µM*	?	-79%
Cc1ccc(-n2nc3c(N4CCC(C(=O)NCc5ccccc5C)CC4)nnc(C)c3c2C)cc1	?	?	?	18µM*	-95%
O=C(NCC1CCCO1)c1ccccc1NS(=O)(=O)c1ccc(F)cc1 (stereo not drawn)	nt	?	-9%	3%	2%
CCn1nc(C)cc1-c1nnc(Sc2ncc([N+](=O)[O-])s2)n1C	-10%	3.5µM*	nt	2.8µM*	4µM*
CCCCNc1nc(C#N)nc(Nc2ccccc2)n1	0%	nt	nt	nt	nt
Cc1cc(Cl)cc(C)c1OCC(=O)N1CCN(c2ncccn2)CC1	nt	i	-6%	12%	0%
Cc1ccccc1NC(=O)CSc1n[nH]c(-c2ccccn2)n1	-7%	?	22µM*	-17%	-33%
N#Cc1c(NC(=O)c2ccccc2)sc2c1CCCCC2	-6%	i	59%	1%	-11%
CN1CCN(c2cc(N3CCc4ccccc4C3)c(F)cc2[N+](=O)[O-])CC1	-21%	?	-30%	?	16µM*
C/C(=N\NC(=O)c1c(Cl)cnn1C)c1ccc(NC(=O)c2ccncc2)cc1	6%	i	-22%	4%	10µM*
O=c1[nH][nH]c(-c2ccccc2O)c1C(C[N+](=O)[O-])c1ccc(Br)cc1 (stereo not drawn)	5%	?	?	?	-40%
O=C(CSc1nc(NS(=O)(=O)c2ccccc2)cc(=O)[nH]1)Nc1ccc(Cl)cc1	-17%	i	-26%	1%	-27%
